# Results: PubChem BioAssay AID485353 (National Center for Advancing Translational Sciences (NCATS), 2010)
# About 610 (0.18%) of roughly 330,000 compounds were called active. Another 2% or so got no clear call; they are omitted. Calls follow the shape of the full dose curve. What follows is part of a selection rich in actives, with near analogues and random picks from the rest. Entries that show only a call come without a potency.
# Assay: qHTS of Yeast-based Assay for SARS-CoV PLP; also: nearly all actives have a fitted effect of over 55% in size
# Conditions: S. cerevisiae expressing SARS-CoV PLpro; Potency: growth rescue; series mostly up to 32.9 µM
# Potency is read from the fitted curve at half-maximal effect.
Structure (SMILES),Potency,"activity, positive = growth rescue"
COc1cccc(CNC(=O)CN(C)S(=O)(=O)c2ccc3c(c2)c(=O)n(C)c(=O)n3C)c1,3.55 µM (active),–
CC(C)c1c(C(=O)N/N=C/c2ccc(-c3ccccc3)cc2)nnn1-c1nonc1N,inactive,–
CCc1ccccc1NC(=O)CN(C)S(=O)(=O)c1ccc2c(c1)c(=O)n(C)c(=O)n2C,inactive,–
Cc1nc2c(C(=O)NCc3cccs3)cnn2c(C)c1Cc1ccc(F)cc1,inactive,–
CCCN(CC1COc2ccccc2O1)C(=S)Nc1ccc(C)cc1 (stereo unspecified),inactive,–
CCCC[C@]12Cc3cc(OC)c(OC)cc3C(O1)C1=C(CC3(CCCCC3)OC1=O)O2,–,5.12% [at 6.58 µM] (inactive)
CCOC(=O)c1c(/N=C/C2C(=O)CC(C)(C)CC2=O)sc(C)c1C,3.16 µM (active),–
CN(CC(=O)NCCN1CCOCC1)S(=O)(=O)c1ccc(F)cc1,inactive,–
Cc1ccc(N2C(=O)S/C(=C/c3cn(C)c4ccccc34)C2=O)cc1,inactive,–
CC(C#N)(NC(=O)CN1CCN(S(=O)(=O)c2cc(C(F)(F)F)ccc2Cl)CC1)C1CC1 (stereo unspecified),inactive,–
Nc1nonc1-n1nnc(C(=O)N/N=C\c2ccncc2)c1CN1CCCCC1,inactive,–
COc1cc(C2C(C(=O)OCCC#N)=C(C)NC3=C2S(=O)(=O)c2ccccc23)cc(OC)c1OC (stereo unspecified),inactive,–
Fc1ccc(CNCc2ccc(Br)cc2)cc1,inactive,–
COc1ccc(CCNC(=O)COC(=O)c2ncc(Cl)c(Cl)c2Cl)cc1OC,inactive,–
Cc1cccc(N2O[C@H]3C=CC2CCCC3)n1,inactive,–
CC1(C(=O)OCC(=O)Nc2ncc(Cl)cc2Cl)CC1(Cl)Cl (stereo unspecified),inactive,–
CCOCCCNC(=O)C(NC(=O)c1ccc(=O)[nH]c1)c1ccc(Cl)cc1 (stereo unspecified),inactive,–
COc1ccc(C2N=C(N)N=C(N)N2c2ccccc2)cc1OC (stereo unspecified),inactive,–
CN(C)C(=O)N1CCNCC1,inactive,–
O=C(NCCCn1ccnc1)C(=O)NCC1OCCN1S(=O)(=O)c1cc(F)ccc1F (stereo unspecified),inactive,–
COC(=O)c1scc(C)c1NC(=O)CSc1ccc(Cl)cc1,0.708 µM (active),–
Cc1ccc(/C=N/NC(=O)C2=NNC(c3ccccc3)(c3ccccc3)C2)c(O)c1,3.55 µM (active),–
CC1(C)Cc2nc3sc4c(SCC(=O)NC(c5ccccc5)c5ccccc5)ncnc4c3cc2CO1,inactive,–
C=CCn1c(-c2sc(-c3ccccc3)nc2C)n[nH]c1=S,inactive,–

Structure (SMILES),Potency,"activity, positive = growth rescue"
O=C(CNC(=O)C12CC3CC(CC(C3)C1)C2)OCC(=O)N1CCCCC1,inactive,–
Cc1ccc(N=C2NC(=O)/C(=C/C=C/c3ccco3)S2)cc1C,inactive,–
CC1CCC(NC(=O)CN(C)S(=O)(=O)c2ccc3c(c2)c(=O)n(C)c(=O)n3C)CC1 (stereo unspecified),inactive,–
O=C(Nc1ccc(C(=O)O)cc1)/C(=C/c1ccc([N+](=O)[O-])cc1)NC(=O)c1ccccc1,inactive,–
CN(CC(=O)Nc1ccc(S(=O)(=O)N2CCCC2)cc1)Cc1ccc(Cl)c(Cl)c1,inactive,–
Cc1nc(-c2ccccc2)sc1C(=O)/C=C/N(C)C,inactive,–
COc1ccc2cc(-c3[nH]ncc3CNCCn3nc(C)cc3C)ccc2c1,inactive,–
COc1ccc(NC(=O)Nc2ccc3c(c2)C(=O)N([C@H](C)CO)C[C@H](C)[C@@H](CN(C)C(=O)Nc2ccc4c(c2)OCO4)O3)cc1,inactive,–
Cc1cc2ccccc2n2c(SCC(=O)N3CCN(C(=O)c4ccco4)CC3)nnc12,inactive,–
C/C(=N\NC(=O)c1cccc([N+](=O)[O-])c1)c1cccnc1,inactive,–
C=CCNC(=O)/C(=C\c1cccc([N+](=O)[O-])c1)NC(=O)c1ccccc1,inactive,–
COc1cccc(/C=N/NC(=O)c2[nH]nc3c2CCc2ccccc2-3)c1O,6.31 µM (active),–
CCCCNC(=O)N(O)C1N(/N=C/c2ccccc2O)C(=S)SC1(C)C (stereo unspecified),inactive,–
CCOC(=O)C1CCN(S(=O)(=O)c2c(C)noc2C)CC1,inactive,–
Cc1cc(C)nc(N/N=C/c2c(CO)cnc(C)c2O)n1,inactive,–
Nc1nonc1-n1nnc(C(=O)N/N=C/c2cc(Br)ccc2O)c1CSC1=NCCS1,4.47 µM (active),–
CCCCNS(=O)(=O)CCNCc1ccccc1OC,inactive,–
O=C(Cn1cc(/C=N/NC(=O)c2cccc(C(F)(F)F)c2)c2ccccc21)Nc1ccc(F)cc1,inactive,–
COc1cc(/C=N/NC(=O)c2ccoc2C)ccc1OCCN1CCCCC1,inactive,–
CCCCNc1nc2ccccc2nc1NS(=O)(=O)c1cccs1,inactive,–
S=C(NCC1COc2ccccc2O1)Nc1ccc(Br)cc1 (stereo unspecified),inactive,–
CCN(CC)c1ccc(/C=N/NC(=O)c2cnccn2)c(O)c1,inactive,–
CCc1ccccc1N1C(=O)C2C3CC(=O)C(c4ccccc43)C2C1=O (stereo unspecified),inactive,–
CCN(CC)c1ccc(/C=N/Nc2nc(C)cc(C)n2)c(O)c1,5.01 µM (active),–

Structure (SMILES),Potency,"activity, positive = growth rescue"
CCc1cccc2c3c([nH]c12)C(CC)(CC(=O)O)OCC3 (stereo unspecified),20 µM (active),–
Nc1nonc1-n1nnc(C(=O)N/N=C/c2c[nH]c3ccccc23)c1-c1ccccc1,inactive,–
COc1cc(C(=O)N/C(=C\c2cn(C)c3ccccc23)C(=O)N2CCOCC2)cc(OC)c1OC,inactive,–
Cc1ccc(S(=O)(=O)N2[C@@H](c3cccc(Cl)c3)C(C(=O)O)=CC[C@H]2c2ccc(Cl)c(Cl)c2)cc1,inactive,–
Nc1ccccc1SC(C[N+](=O)[O-])c1ccccc1 (stereo unspecified),inactive,–
CCc1cccc(NC(=O)COC(=O)c2cc(=O)c3ccccc3o2)c1,inactive,–
O.O.O.O=S(=O)([O-])OC[C@H]1O[C@@H](O[C@]2(COS(=O)(=O)[O-])O[C@H](OS(=O)(=O)[O-])[C@@H](OS(=O)(=O)[O-])[C@@H]2OS(=O)(=O)[O-])[C@H](OS(=O)(=O)[O-])[C@@H](OS(=O)(=O)[O-])[C@@H]1OS(=O)(=O)[O-].[Al],inactive,–
Cc1cc(C)c[n+](-c2nc3ccccc3nc2[N-]S(=O)(=O)c2cccs2)c1,11.2 µM (active),–
Cc1nc(-c2ccc(Cl)cc2)sc1C(=O)CBr,inactive,–
CC(C)N1CCC(=NNc2ccc([N+](=O)[O-])cc2S(=O)(=O)N2CCOCC2)CC1,inactive,–
N#Cc1ccc(C2=CC(=O)C[C@H](c3ccc(Cl)cc3)C2)cc1,inactive,–
CSc1nc(-c2ccco2)nn1C(=O)c1ccccc1Cl,inactive,–
COC(=O)c1ccc(/C=N/OCC(=O)Nc2cc(F)ccc2F)cc1,inactive,–
CC1(C)C2CCC1(CS(=O)(=O)NCCc1c[nH]c3ccccc13)C(=O)C2 (stereo unspecified),inactive,–
CCC(=O)Nc1nc(OC)cc(OC)n1,inactive,–
C/C(=N\NC(=O)c1ccoc1C)c1ccccc1O,inactive,–
COc1ccc(N(CCC#N)S(=O)(=O)c2ccc(Cl)cc2)cc1,inactive,–
CCn1c(=O)c(=O)n(CC)c2cc(N3CCCCC3)c(NC(=O)c3ccc(Cl)cc3)cc21,inactive,–
Cc1[nH]n(-c2ccc([N+](=O)[O-])cc2)c(=O)c1C=NCCN1CCN(C(=O)c2ccccc2F)CC1,inactive,–
Cn1c(=O)c2c(SCC(=O)N3CCOCC3)nc(C3CC3)nc2n(C)c1=O,inactive,–
c1ccc2cc3c(NCCN4CCOCC4)ccnc3cc2c1,inactive,–
O=C(CCl)N(Cc1cccc([N+](=O)[O-])c1)c1cccc(Cl)c1,inactive,–
COc1ccc(NC(=O)C(=O)NCC(c2ccco2)N2CCc3ccccc3C2)cc1 (stereo unspecified),inactive,–
CCCCn1c(N)c(N(CC(C)C)C(=O)c2cnc(C)cn2)c(=O)[nH]c1=O,inactive,–

Structure (SMILES),Potency,"activity, positive = growth rescue"
COc1ccc(NC(=O)Cn2cc(C(=O)c3ccncc3)c(=O)c3cc(C)ccc32)cc1Cl,inactive,–
N#Cc1ccc(-c2nc3cc(C#N)c(C#N)cc3nc2-c2ccccc2)cc1C#N,inactive,–
CC1CN(C(=S)SCC(=O)c2ccccc2)CC(C)O1 (stereo unspecified),10 µM (active),–
COc1ccc(Br)cc1/C=N/NC(=O)c1cccc(S(=O)(=O)N2CCOCC2)c1,inactive,–
COc1ccc(NC(=O)C(NC(C)=O)C(=O)NCc2ccccc2Cl)cc1 (stereo unspecified),inactive,–
O=S(=O)([N-]c1nc2ccccc2nc1-[n+]1ccc(Cc2ccccc2)cc1)c1ccc(Br)s1,inactive,–
C=CCn1c(SCC(=O)NC)nnc1C12CC3CC(CC(C3)C1)C2,inactive,–
CCC1CCCCN1C(=O)CSc1nc2c(c(=O)n1C)SC(C)C2 (stereo unspecified),inactive,–
COc1ccc(CCN2CC(C(=O)NCCN3CCNC3=O)CCC2=O)cc1 (stereo unspecified),inactive,–
COC(=O)c1ccc(NC(=O)CN(c2ccc(C)cc2)S(=O)(=O)c2c(C)n[nH]c2C)cc1,inactive,–
O=C(NCCCCCCCCCNC(=O)C(F)(F)F)C(F)(F)F,inactive,–
Cc1sc(NC(=O)C2=COCCO2)c(C#N)c1C,inactive,–
CCOc1c(Nc2cccc(Cl)c2)c(=O)c1=O,inactive,–
CC(C)c1c(C(=O)N/N=C/c2ccccc2C(=O)O)nnn1-c1nonc1N,5.01 µM (active),–
Cc1[nH]n(-c2ccccc2)c(=O)c1/C=N/NC(=O)c1ccoc1C,2.51 µM (active),–
CC1CC(C)CN(C/C=C/c2ccccc2[N+](=O)[O-])C1 (stereo unspecified),inactive,–
COc1ccc(-c2cc(=O)oc3cc(OC(C)C(=O)NCC4CCC(C(=O)O)CC4)ccc23)cc1 (stereo unspecified),inactive,–
Cc1ccc(SCc2c(C(=O)N/N=C/C3CC=CCC3)nnn2-c2nonc2N)cc1 (stereo unspecified),inactive,–
Cn1c(SCC(=O)NC2CCCCC2)nnc1-c1cc2ccccc2o1,10 µM (active),–
O=C(CSc1ncnc2c1cnn2CCc1ccccc1)Nc1ccc(F)cc1,inactive,–
CSc1nsc(SCC(=O)Nc2cc(C(=O)O)ccc2C)n1,inactive,–
CCC(=O)Nc1c(C)n[nH]c1C,10 µM (active),–
COc1ccc(/C=N/NC(=O)c2ccncc2)cc1CN1CCCc2ccccc21,inactive,–
CCOC(=O)[C@@H]1[C@H]2COc3cc(OC)ccc3[C@H]2N2C(=O)N(c3ccc(F)cc3)C(=O)[C@]12C,inactive,–
